Shn3 3UTR inh: reduces Shn3 3'UTR luciferase signal in osteoblasts; Clone20 osteoblast Shn3 3'UTR firefly luciferase, 24 h; 360,000 tested, 0.52% active; inhibition, % at 12.5 µM; AID 588674;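 active means mean inhibition of at least 75% with every replicate also reaching 75%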;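 further: 0% = median of neutral control wells and 100% = pilot-screen positive control compound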
Glyco luc inh: blocks N-linked glycosylation in D54 reporter cells; D54 ERlucT glycosylation luciferase reporter, 24 h; percent of 100 nM tunicamycin response; reporter increase, % at 12.5 µM; 360,000 tested, 0.23% active; AID 588692;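 active means mean luciferase reporter signal, scaled so untreated is 0 and the glycosylation-blocking control 100, at or above a set limit in every replicate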;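 further: luciferase carries N-glycosylation sites so blocking glycosylation raises the light; 0% = median of neutral control wells and 100% = median of 100 nM tunicamycin wells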
HIV Env fusion: inhibitors of HIV Env-mediated cell fusion. HeLa-JRFL Env/CEM21 cell fusion, luciferase. inhibition, % at 12.3 µM. 360,000 tested, 1.1% active. AID 651610;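 active means mean replicate inhibition score of at least 50 and every replicate individually at or above 50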;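 further: 0% = plate neutral controls and 100% = maraviroc near 300 nM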
NSD2 inh: NSD2 (human) methyltransferase inhibition. NSD2 peptide methylation, AlphaScreen, 120 min. O96028. AID 743445. 310,000 tested, 0.54% active. inhibition, % at 12.5 µM; in the data active means inhibition above about 50%
Target sequence (O96028 whole entry, looked up): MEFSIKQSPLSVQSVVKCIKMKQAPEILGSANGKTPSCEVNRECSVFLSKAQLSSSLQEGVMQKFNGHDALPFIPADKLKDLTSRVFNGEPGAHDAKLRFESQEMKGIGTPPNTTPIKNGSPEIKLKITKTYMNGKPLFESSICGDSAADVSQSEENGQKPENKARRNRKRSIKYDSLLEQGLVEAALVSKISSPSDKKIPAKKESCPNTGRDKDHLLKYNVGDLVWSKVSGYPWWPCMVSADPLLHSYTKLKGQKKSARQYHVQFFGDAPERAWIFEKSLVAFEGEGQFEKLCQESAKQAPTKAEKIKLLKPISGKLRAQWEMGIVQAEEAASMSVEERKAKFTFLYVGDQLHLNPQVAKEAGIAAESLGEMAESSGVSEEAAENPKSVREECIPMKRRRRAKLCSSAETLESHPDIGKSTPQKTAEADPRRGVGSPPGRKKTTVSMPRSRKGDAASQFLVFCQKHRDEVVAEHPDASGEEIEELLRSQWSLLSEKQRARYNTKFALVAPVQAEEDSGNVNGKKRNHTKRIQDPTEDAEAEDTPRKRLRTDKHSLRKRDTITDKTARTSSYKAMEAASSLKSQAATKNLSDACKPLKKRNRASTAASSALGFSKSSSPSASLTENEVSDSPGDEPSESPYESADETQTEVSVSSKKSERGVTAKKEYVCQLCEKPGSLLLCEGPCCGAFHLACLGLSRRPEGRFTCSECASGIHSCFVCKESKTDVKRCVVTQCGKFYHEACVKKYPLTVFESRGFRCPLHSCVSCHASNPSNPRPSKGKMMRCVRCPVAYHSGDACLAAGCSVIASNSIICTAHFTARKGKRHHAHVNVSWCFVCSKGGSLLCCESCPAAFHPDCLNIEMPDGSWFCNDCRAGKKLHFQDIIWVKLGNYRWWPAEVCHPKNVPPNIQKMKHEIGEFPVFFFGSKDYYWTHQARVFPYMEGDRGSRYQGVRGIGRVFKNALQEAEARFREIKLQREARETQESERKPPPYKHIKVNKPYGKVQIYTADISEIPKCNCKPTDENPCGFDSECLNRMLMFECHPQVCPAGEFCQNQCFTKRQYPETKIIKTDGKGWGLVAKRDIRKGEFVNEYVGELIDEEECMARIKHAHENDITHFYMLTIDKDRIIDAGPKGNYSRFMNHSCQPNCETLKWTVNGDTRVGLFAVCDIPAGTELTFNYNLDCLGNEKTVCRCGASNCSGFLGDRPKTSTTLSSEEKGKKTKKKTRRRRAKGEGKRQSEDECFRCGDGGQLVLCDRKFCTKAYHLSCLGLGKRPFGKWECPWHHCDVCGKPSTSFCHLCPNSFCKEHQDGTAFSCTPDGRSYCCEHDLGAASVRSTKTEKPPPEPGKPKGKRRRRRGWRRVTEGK
LMP1 NFkB inh: reduces LMP1-driven NF-kappaB luciferase signal; 350,000 tested, 0.69% active; AID 504558; LMP1-induced NF-kappaB luciferase reporter cells, luminescence; inhibition, % at 12.5 µM; in the data active means inhibition above about 41%;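 further: 0% = neutral control wells and 100% = reference inhibitor control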
PAX8 reporter: lowers PAX8-driven luciferase in RMG-I cells | 360,000 tested, 1.2% active | inhibition, % at 12.6 µM | RMG-I TPO-luciferase reporter, SteadyGlo, 24 h;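 active means mean replicate inhibition at least 60% with every replicate also reaching 60%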;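 further: luciferase light reporting Pax8 driven TPO promoter activity; plate controls were median of neutral control wells for no effect and mitoxantrone controls for full effect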
* hit, by the source's call; nt = not tested or not shown; [ ] = another dose, or the depositor's remark. Most compounds without a hit are left out; they make up all but 2.8% or so of the library.

SMILES | Shn3 3UTR inh | Glyco luc inh | HIV Env fusion | NSD2 inh | LMP1 NFkB inh | PAX8 reporter
COc1ccc(O)c(/C=N/NC(=O)c2ccc(CSc3nc(C)cc(C)n3)cc2)c1 | 88* | -7 | 19 | -1 | 31 | 53
CN(C)CC#Cc1ccc([C@@H]2[C@H](CO)N3C(=O)CN(C(=O)Cc4ccccc4)C[C@@H]23)cc1 | nt | nt | nt | nt | nt | 1
COC(=O)c1cnn(-c2ccc(F)cc2F)c1/C=N/NC(=S)Nc1ccc(Cl)cc1 | nt | nt | nt | 1 | nt | nt
C[C@H]1CN([C@@H](C)CO)C(=O)c2cccc(NS(=O)(=O)c3cn(C)cn3)c2O[C@H]1CN(C)Cc1ccc2c(c1)OCO2 | nt | nt | 6[16.7 µM] | nt | nt | -9
Cc1ccc(S(=O)(=O)c2c(N)n(CCCN(C)C)c3nc4ccccc4nc23)cc1 | -1 | -2 | -6 | -7 | 19 | 14
COc1ccccc1-c1ccc([C@@H]2[C@H](CO)N3CCCCN(S(=O)(=O)c4cn(C)cn4)C[C@@H]23)cc1 | nt | nt | nt | nt | nt | 11
CCOC(=O)C1(Cc2ccc(OC)cc2)CCN(C(=O)CN2CCCCC2=O)CC1 | -12 | 1 | -11 | -12 | -5 | 92*
COc1cccc(-c2ccc3c(c2)[C@@H]2[C@@H](CCN2C(=O)c2ccccc2F)[C@@H](CO)N3C)c1 | nt | nt | nt | nt | nt | 36
CC(C)NC(=O)Nc1ccc2c(c1)CC(=O)N([C@@H](C)CO)C[C@@H](C)[C@@H](CN(C)C(=O)Nc1ccc(C(F)(F)F)cc1)O2 | nt | nt | nt | nt | nt | 4
Nc1ncn([C@H]2C[C@H](O)[C@@H](CO)O2)c(=O)n1 | 22 | 11 | 69* | nt | -14 | 107*
COc1cc(C(=O)OCC#N)ccc1OCc1c(C)noc1C | 9 | 31* | -16 | -2 | -6 | 9
C[C@@H]1CN([C@H](C)CO)C(=O)c2cc(NC(=O)Cc3cn(C)c4ccccc34)ccc2O[C@@H]1CN(C)Cc1ccc(Oc2ccccc2)cc1 | nt | nt | 5[16.7 µM] | nt | nt | nt
COc1cc(NCCCC(C)N)c2ncccc2c1 (stereo not drawn) | -4 | -8 | nt | 141* | 3 | nt
N#C[C@H]1[C@@H](c2ccc(C#CC3CC3)cc2)[C@@H](CO)N1C(=O)Nc1ccc(F)cc1 | nt | nt | 3[16.7 µM] | nt | nt | -10
CCCCOc1ccc(NC(=O)C(=O)NCCCn2ccnc2)cc1 | 7 | -1 | -107 | 6 | 7 | 85*
C[C@@H]1CN([C@@H](C)CO)C(=O)c2cc(C#CCN(C)C)cnc2O[C@H]1CN(C)S(C)(=O)=O | nt | nt | 6[16.7 µM] | nt | nt | nt
O=c1[nH]c(=O)n(C2CC(O)C(CO)O2)cc1Br (stereo not drawn) | -14 | 36* | -10 | 1 | -11 | -23
Cc1cc(C)n2nc(NCc3cccc(Br)c3)nc2n1 | 19 | -1 | 106* | 0 | -1 | -10
O=C(C[C@H]1C[C@H]2c3cc(NS(=O)(=O)c4ccc(F)cc4)ccc3O[C@H]2[C@H](CO)O1)N1CCCCC1 | nt | nt | -3[16.7 µM] | nt | nt | 9
CN1C(=O)c2cc(NC(=O)Nc3ccccc3Cl)ccc2OC[C@H]2O[C@@H](CC(=O)O)CC[C@@H]21 | nt | nt | -5[16.7 µM] | nt | nt | -7
COc1ccc(S(=O)(=O)Nc2ccc3c(c2)CC(=O)N([C@@H](C)CO)C[C@@H](C)[C@@H](CN(C)S(=O)(=O)c2c(C)noc2C)O3)cc1 | nt | nt | 0[16.7 µM] | nt | nt | nt
Cc1ccc(-c2c[n+]3c(n2-c2ccccc2)CCC3)cc1 | 91* | 1 | 6 | -1 | 19 | 31
CCCSc1ccc([C@@H]2[C@H]3C(=O)N(C)C(=O)[C@H]3[C@]3(C(=O)OC)CCCN23)cc1OC | -1 | 1 | nt | nt | 85* | 2
C=C(C)c1cccc(C(C)(C)NC(=O)N2CCN(c3ccccc3OC)CC2)c1 | -8 | 0 | nt | -3 | 7 | 106*
COc1ccc(/C=N/NC(=O)Nc2cccc3nsnc23)cc1OC | 7 | -7 | nt | -1 | 8 | 86*
SMILES | Shn3 3UTR inh | Glyco luc inh | HIV Env fusion | NSD2 inh | LMP1 NFkB inh | PAX8 reporter
COC(=O)c1sc(N)c(C(=O)OC)c1Cn1ncc(Cl)c(Cl)c1=O | 22 | 2 | 2 | 3 | -15 | 63*
O=C(Nc1ccc(S(=O)(=O)NCc2cccnc2)cc1)c1ccco1 | 18 | -3 | 65* | -4 | -1 | nt
C[C@@H]1CN([C@H](C)CO)C(=O)Cc2cc(NS(=O)(=O)c3cn(C)cn3)ccc2O[C@@H]1CN(C)C(=O)Nc1ccc(C(F)(F)F)cc1 | nt | nt | 5[16.7 µM] | nt | nt | nt
O=C(COc1ccccc1[N+](=O)[O-])Nc1ccc(NC(=O)c2cc3ccccc3o2)cc1 | -3 | -4 | -83 | -3 | 3 | -8
CCCOc1ccc(C2C(=O)N(C3CCCCC3)CC(=O)N2C2CC2)cc1OC (stereo not drawn) | 2 | 3 | nt | -2 | 2 | nt
Cc1cccc(S(=O)(=O)N2C[C@@H](O)COC[C@@H]3O[C@@H](CC(=O)N4CCN(C)CC4)CC[C@H]32)c1 | nt | nt | nt | nt | nt | 7
COCC(=O)N(C)C[C@@H]1Oc2cc(-c3cccnc3)ccc2S(=O)(=O)N([C@H](C)CO)C[C@@H]1C | nt | nt | -55[16.7 µM] | nt | nt | nt
Oc1cc(O)cc(C=Cc2ccc(O)c(O)c2)c1 | nt | nt | -110 | 90* | nt | -169
Oc1ccc(-c2cn3ccccc3n2)cc1O | 6 | -8 | -150 | 4 | 8 | -101
O=C(Nc1ccc(F)cc1)N[C@@H]1C[C@@H]2O[C@H](CO)CC[C@@H]2O[C@@H]1CCc1ccc(-c2ccccc2)cc1 | nt | nt | nt | nt | nt | -26
C[C@@H]1CCCCO[C@H](CN(C)Cc2ccc(C(=O)O)cc2)[C@H](C)CN([C@@H](C)CO)C(=O)c2cc(NS(C)(=O)=O)ccc2O1 | nt | nt | -3[16.7 µM] | nt | nt | 8
COc1ccc(NC(=O)N(C)C[C@H]2Oc3cc(C#CCC(C)C)ccc3S(=O)(=O)N([C@H](C)CO)C[C@H]2C)cc1 | nt | nt | nt | nt | nt | 72*
C[C@@H](NC(=O)C[C@H]1CC[C@@H](NC(=O)Nc2ccc3c(c2)OCO3)[C@H](CO)O1)c1ccccc1 | nt | nt | 7[16.7 µM] | nt | nt | -21
COc1cccc(CNC(=O)[C@H]2N[C@H]3c4ccc(/C=C/c5ccccc5)c(=O)n4C[C@H]3[C@@H]2CO)c1 | nt | nt | nt | nt | nt | 27
CCCC(=O)NCCCc1nc2ccccc2[nH]1 | -23 | -1 | 4 | nt | 87* | -3
COc1cc(OCC(=O)NC(C)C)cc2c1C(=O)O[C@@H](C)CCCC(=O)CCCCC2 | -19 | 1 | 73* | 0 | -2 | -11
CCOc1ccc(-c2cc(N)n(S(=O)(=O)c3cccc4nsnc34)n2)cc1 | 2 | 2 | 64* | 0 | -7 | 14
CC(C)NC(=O)Nc1ccc2c(c1)C(=O)N([C@@H](C)CO)C[C@@H](C)[C@H](CN(C)C(=O)Cc1ccccc1)OCCCC[C@@H](C)O2 | nt | nt | -40[16.7 µM] | nt | nt | -3
O=C(C[C@H]1C[C@H]2c3cc(NC(=O)NC4CCCC4)ccc3O[C@H]2[C@@H](CO)O1)NCCc1ccccc1 | nt | nt | 22[16.7 µM] | nt | nt | 0
Cc1nc(N/N=C/c2ccccn2)sc1C | nt | nt | 107* | 2 | nt | 73*
